Assay results: the supplement of paper PMC10849652
Of roughly 7,900 targets only a part is listed; those with a hit were picked by preference. About 0.6% of all pairs of compound and target were hits.

The targets below were run with O=C(CCCCCCNC(=O)c1cnc(N(c2ccccc2)c2ccccc2Cl)nc1)NO [citarinostat] (assay: log2 fold change, soluble protein after heating vs DMSO (PISA); higher = thermal stabilisation; K562 cells, 10 uM, 30 min; active = over 0.2 and 3.5 SD of the protein, either way, in both replicates (recomputed)).
Outline: (§1)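 For each measurement, 10 μM compound was applied for 30 min to K562 cells at 2×10^6 cells/mL. Aliquots were heated for 3 min across 48°C-58°C, pooled, and extracted in PBS with 0.5% NP-40 at 4°C; the supernatant after 21,000xg for 90 min was soluble protein. This was quantified by TMTpro 16plex LC-MS/MS with channel sums equalised, and thermal stability was reported relative to control samples from duplicates, on a log2 fold-change scale.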

UniProt Q9C037, sequence (Q9C037 whole entry, looked up): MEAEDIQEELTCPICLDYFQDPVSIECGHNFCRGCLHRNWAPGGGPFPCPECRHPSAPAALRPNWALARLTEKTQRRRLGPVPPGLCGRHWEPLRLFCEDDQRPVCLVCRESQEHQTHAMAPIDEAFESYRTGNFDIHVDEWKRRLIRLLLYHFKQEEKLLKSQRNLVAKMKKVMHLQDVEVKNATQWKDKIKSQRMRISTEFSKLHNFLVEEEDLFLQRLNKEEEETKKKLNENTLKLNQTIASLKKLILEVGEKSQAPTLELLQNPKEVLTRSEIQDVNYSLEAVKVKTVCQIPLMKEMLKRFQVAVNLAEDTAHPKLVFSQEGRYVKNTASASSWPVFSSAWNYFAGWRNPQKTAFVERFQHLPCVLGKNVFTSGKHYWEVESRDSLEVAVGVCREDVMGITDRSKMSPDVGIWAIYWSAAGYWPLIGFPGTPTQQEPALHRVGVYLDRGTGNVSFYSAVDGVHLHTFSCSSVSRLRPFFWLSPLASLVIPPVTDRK
UniProt Q7Z7N9, sequence (Q7Z7N9 whole entry, looked up): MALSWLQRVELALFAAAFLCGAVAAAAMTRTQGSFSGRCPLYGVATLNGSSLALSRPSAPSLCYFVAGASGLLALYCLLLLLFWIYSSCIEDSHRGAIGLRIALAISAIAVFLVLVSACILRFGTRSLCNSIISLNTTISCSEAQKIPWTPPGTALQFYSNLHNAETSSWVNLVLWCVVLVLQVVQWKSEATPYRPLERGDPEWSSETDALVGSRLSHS
UniProt Q9H4I3, sequence (Q9H4I3 whole entry, looked up): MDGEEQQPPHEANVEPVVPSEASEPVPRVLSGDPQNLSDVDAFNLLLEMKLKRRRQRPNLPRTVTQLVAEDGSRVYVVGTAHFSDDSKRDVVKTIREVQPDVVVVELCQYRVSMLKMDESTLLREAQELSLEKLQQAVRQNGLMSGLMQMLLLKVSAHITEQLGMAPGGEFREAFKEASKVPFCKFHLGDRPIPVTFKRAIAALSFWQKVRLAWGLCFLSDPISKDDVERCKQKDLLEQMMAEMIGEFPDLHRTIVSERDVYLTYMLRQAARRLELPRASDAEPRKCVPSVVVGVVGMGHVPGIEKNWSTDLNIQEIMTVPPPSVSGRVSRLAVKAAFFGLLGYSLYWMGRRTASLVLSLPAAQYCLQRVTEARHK
UniProt Q9NQ34, sequence (Q9NQ34 whole entry, looked up): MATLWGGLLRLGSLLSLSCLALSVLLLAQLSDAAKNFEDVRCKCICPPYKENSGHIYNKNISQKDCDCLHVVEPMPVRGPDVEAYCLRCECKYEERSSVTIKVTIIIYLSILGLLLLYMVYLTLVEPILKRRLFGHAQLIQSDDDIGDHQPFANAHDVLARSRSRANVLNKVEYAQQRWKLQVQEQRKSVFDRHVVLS
UniProt Q641Q2, sequence (Q641Q2 whole entry, looked up): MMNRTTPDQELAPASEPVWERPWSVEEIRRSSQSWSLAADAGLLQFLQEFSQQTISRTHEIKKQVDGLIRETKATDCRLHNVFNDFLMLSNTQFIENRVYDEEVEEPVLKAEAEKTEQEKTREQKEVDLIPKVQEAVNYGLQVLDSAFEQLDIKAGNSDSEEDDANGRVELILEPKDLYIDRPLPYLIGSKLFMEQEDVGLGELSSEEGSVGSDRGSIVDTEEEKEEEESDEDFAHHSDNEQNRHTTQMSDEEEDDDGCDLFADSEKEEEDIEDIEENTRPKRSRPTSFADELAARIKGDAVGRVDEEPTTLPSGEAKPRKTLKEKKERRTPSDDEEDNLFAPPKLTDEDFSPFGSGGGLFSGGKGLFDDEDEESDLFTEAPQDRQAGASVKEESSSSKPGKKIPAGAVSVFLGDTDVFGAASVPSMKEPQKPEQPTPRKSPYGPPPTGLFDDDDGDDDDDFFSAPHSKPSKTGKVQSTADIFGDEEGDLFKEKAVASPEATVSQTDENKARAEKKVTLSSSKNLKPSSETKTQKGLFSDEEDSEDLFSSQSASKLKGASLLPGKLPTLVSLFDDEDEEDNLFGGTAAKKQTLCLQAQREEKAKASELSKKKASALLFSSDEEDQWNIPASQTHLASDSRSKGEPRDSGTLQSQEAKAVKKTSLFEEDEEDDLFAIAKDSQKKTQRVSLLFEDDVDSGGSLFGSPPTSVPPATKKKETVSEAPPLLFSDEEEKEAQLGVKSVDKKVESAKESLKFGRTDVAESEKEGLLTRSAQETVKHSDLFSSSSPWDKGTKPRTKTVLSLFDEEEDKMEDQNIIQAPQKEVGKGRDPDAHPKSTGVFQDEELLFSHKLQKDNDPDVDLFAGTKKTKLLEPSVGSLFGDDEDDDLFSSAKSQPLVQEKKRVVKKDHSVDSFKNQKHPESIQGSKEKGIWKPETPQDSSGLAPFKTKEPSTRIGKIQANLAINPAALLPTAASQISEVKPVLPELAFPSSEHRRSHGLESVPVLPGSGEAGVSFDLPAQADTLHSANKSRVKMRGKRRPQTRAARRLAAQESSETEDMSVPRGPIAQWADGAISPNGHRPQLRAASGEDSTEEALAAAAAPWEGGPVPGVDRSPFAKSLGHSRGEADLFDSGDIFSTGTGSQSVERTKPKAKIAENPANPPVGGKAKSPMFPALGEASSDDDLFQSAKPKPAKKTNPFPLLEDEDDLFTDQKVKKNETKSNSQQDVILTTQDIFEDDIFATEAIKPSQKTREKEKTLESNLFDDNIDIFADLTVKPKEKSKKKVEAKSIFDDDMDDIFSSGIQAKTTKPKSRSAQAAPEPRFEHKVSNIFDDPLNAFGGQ
UniProt Q5U3C3, sequence (Q5U3C3 whole entry, looked up): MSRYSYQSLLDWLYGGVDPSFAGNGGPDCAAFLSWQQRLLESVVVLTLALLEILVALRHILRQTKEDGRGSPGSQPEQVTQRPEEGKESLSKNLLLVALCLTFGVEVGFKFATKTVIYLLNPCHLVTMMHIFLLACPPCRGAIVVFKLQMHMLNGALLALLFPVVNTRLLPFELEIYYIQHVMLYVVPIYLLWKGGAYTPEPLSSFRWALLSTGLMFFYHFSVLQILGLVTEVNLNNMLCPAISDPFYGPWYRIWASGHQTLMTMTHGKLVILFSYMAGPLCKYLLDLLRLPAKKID
UniProt Q16763, sequence (Q16763 whole entry, looked up): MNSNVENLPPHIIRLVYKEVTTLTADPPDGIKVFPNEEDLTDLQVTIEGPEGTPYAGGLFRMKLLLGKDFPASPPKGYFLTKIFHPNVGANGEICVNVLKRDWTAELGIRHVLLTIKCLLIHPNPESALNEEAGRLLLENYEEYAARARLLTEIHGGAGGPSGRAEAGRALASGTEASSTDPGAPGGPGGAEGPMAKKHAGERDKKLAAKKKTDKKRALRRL
UniProt Q96LJ8, sequence (Q96LJ8 whole entry, looked up): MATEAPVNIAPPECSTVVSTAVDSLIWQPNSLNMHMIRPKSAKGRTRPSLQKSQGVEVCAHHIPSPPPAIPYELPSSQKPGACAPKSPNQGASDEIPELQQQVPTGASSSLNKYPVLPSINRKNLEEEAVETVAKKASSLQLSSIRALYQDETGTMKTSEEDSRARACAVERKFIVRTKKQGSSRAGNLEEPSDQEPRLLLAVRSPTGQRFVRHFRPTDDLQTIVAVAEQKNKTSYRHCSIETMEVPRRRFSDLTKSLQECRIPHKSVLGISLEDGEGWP
UniProt O95155, sequence (O95155 whole entry, looked up): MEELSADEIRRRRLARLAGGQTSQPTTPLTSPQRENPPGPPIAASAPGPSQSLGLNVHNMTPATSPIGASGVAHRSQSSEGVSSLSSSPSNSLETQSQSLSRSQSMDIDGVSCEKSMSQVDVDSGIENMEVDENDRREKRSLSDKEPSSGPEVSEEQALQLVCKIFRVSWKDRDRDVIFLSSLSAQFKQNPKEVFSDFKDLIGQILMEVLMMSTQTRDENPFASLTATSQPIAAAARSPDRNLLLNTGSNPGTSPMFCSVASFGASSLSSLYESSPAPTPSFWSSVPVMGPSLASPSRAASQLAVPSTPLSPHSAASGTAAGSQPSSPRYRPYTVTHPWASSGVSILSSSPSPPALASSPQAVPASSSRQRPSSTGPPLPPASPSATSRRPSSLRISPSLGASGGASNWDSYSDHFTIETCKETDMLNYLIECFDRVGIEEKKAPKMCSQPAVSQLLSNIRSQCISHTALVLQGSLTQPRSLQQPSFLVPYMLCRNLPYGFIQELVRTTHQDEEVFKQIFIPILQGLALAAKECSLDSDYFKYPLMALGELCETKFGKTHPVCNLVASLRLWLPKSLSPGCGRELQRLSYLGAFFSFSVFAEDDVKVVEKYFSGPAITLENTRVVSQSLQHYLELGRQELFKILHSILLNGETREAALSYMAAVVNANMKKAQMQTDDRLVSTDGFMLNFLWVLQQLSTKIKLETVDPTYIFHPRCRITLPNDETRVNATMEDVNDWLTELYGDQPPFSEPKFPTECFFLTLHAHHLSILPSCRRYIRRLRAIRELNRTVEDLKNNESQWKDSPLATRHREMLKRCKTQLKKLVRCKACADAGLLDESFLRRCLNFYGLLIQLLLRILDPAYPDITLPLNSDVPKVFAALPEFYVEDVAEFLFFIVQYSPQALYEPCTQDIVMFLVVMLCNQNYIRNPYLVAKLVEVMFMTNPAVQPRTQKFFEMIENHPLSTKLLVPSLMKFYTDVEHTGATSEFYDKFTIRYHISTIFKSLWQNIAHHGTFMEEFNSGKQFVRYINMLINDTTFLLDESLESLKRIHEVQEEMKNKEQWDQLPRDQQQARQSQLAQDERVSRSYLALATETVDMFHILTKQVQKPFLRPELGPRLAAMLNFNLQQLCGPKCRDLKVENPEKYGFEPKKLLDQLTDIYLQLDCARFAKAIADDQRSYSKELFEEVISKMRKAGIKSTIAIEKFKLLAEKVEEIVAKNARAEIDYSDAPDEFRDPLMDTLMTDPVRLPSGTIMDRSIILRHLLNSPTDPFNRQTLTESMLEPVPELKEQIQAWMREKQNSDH
UniProt P61960, sequence (P61960 whole entry, looked up): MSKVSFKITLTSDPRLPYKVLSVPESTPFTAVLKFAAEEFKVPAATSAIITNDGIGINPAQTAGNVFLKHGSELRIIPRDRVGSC
UniProt Q9NX01, sequence (Q9NX01 whole entry, looked up): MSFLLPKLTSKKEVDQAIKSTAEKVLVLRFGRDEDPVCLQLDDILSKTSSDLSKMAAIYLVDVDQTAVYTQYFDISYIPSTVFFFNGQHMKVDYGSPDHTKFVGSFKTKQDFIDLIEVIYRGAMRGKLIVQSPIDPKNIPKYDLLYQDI

log2 fold change, inactive:
TRIM44 (UniProt Q96DX7) 0.008, TRIM23 (UniProt P36406) 0.015, VPS28 (UniProt Q9UK41) 0.122, UBE2D1 (UniProt P51668) 0.062, TMEM268 isoform 3 (UniProt Q5VZI3) 0.084, WASHC2A (UniProt Q641Q2) -0.035, TMEM179B (UniProt Q7Z7N9) -0.019, UBE4B isoform 4 (UniProt O95155) 0.02, TRAPPC6B (UniProt Q86SZ2) 0.046, TMEM9B (UniProt Q9NQ34) 0.023, TMEM8A (UniProt Q9HCN3) -0.037, UNC119B (UniProt A6NIH7) 0.043, TRIM4 (UniProt Q9C037) -0.006, UBIAD1 (UniProt Q9Y5Z9) -0.301, USP48 isoform 8 (UniProt Q86UV5) 0.177, TMEM164 (UniProt Q5U3C3) 0.087, UFM1 isoform 2 (UniProt P61960) -0.044, TUT4 (UniProt Q5TAX3) -0.161, UBAP2L (UniProt F8W726) 0.095, TMEM41A (UniProt Q96HV5) 0.04, TMEM184C (UniProt Q9NVA4) -0.065, XIAP (UniProt P98170) 0.091, TMEM106B (UniProt Q9NUM4) 0.022, TXNL4B (UniProt Q9NX01) 0.029, UBE2S (UniProt Q16763) 0.072, VKORC1 (UniProt Q9BQB6) 0.001, TMEM161A (UniProt Q9NX61) 0.083, VWA3B isoform 6 (UniProt Q502W6) -0.128, TTI1 (UniProt O43156) 0.028, UBE2Q1 (UniProt Q7Z7E8) 0.029, TRABD (UniProt Q9H4I3) -0.014, UBXN10 (UniProt Q96LJ8) -0.121

The targets below were run with O=C(O)c1ccc2c(c1)nc(Nc1cccc(Cl)c1)c1ccncc12 [silmitasertib] in the same assay as above.
Outline: as §1

log2 fold change, inactive:
TRIM44 (UniProt Q96DX7) 0.045, TRIM23 (UniProt P36406) -0.044, VPS28 (UniProt Q9UK41) 0.058, UBE2D1 (UniProt P51668) 0.049, TMEM268 isoform 3 (UniProt Q5VZI3) -0.114, WASHC2A (UniProt Q641Q2) 0.072, TMEM179B (UniProt Q7Z7N9) -0.043, UBE4B isoform 4 (UniProt O95155) 0.042, TRAPPC6B (UniProt Q86SZ2) 0.001, TMEM9B (UniProt Q9NQ34) 0.038, TSPAN13 (UniProt O95857) 0, TMEM8A (UniProt Q9HCN3) 0.053, WEE1 (UniProt P30291) -0.122, UNC119B (UniProt A6NIH7) 0.031, TRIM4 (UniProt Q9C037) 0.042, UBIAD1 (UniProt Q9Y5Z9) 0.013, USP48 isoform 8 (UniProt Q86UV5) 0.094, TMEM164 (UniProt Q5U3C3) 0.01, UFM1 isoform 2 (UniProt P61960) -0.025, TUT4 (UniProt Q5TAX3) 0.094, UBAP2L (UniProt F8W726) 0.004, TMEM41A (UniProt Q96HV5) -0.015, TMEM184C (UniProt Q9NVA4) -0.004, XIAP (UniProt P98170) -0.029, TMEM106B (UniProt Q9NUM4) 0.034, TXNL4B (UniProt Q9NX01) 0.118, UBE2S (UniProt Q16763) 0.069, VKORC1 (UniProt Q9BQB6) -0.023, TMEM161A (UniProt Q9NX61) -0.023, VWA3B isoform 6 (UniProt Q502W6) 0.162, VPS37A (UniProt Q8NEZ2) 0.02, TTI1 (UniProt O43156) 0.062, UBE2Q1 (UniProt Q7Z7E8) 0.074, TRABD (UniProt Q9H4I3) 0.188, UBXN10 (UniProt Q96LJ8) -0.006

Each target was assayed with O=C1NC(=O)C(c2cnc3ccccn23)=C1c1cn2c3c(cc(F)cc13)CN(C(=O)N1CCCCC1)CC2 in the same assay as above.
Outline: as §1

log2 fold change, inactive:
VPS28 (UniProt Q9UK41) -0.001, TMEM268 isoform 3 (UniProt Q5VZI3) 0.174, WASHC2A (UniProt Q641Q2) 0.016, TMEM179B (UniProt Q7Z7N9) -0.173, UBE4B isoform 4 (UniProt O95155) -0.082, TRAPPC6B (UniProt Q86SZ2) 0.143, TMEM9B (UniProt Q9NQ34) 0.043, TSPAN13 (UniProt O95857) -0.166, WEE1 (UniProt P30291) 0.089, TRIM4 (UniProt Q9C037) -0.051, USP48 isoform 8 (UniProt Q86UV5) -0.177, TMEM164 (UniProt Q5U3C3) -0.004, UFM1 isoform 2 (UniProt P61960) -0.007, TUT4 (UniProt Q5TAX3) 0.322, TMEM41A (UniProt Q96HV5) -0.018, TMEM184C (UniProt Q9NVA4) -0.055, XIAP (UniProt P98170) -0.047, TMEM106B (UniProt Q9NUM4) 0, UBE2S (UniProt Q16763) -0.106, TMEM161A (UniProt Q9NX61) -0.009, VWA3B isoform 6 (UniProt Q502W6) -0.009, VPS37A (UniProt Q8NEZ2) -0.198, TTI1 (UniProt O43156) 0.057, UBE2Q1 (UniProt Q7Z7E8) -0.035, TRABD (UniProt Q9H4I3) 0.055, UBXN10 (UniProt Q96LJ8) -0.031, TMEM219 (UniProt Q86XT9) -0.025
